In PubChem BioAssay (Tox21):
“And” between values parts separate entries of the source, which are not always exact repeats. Equal values may be shown once. Results filed as inconclusive are left out. The source made the active and inactive calls. Calls follow the shape of the dose curve; as a rule, active = well fitted curve in the direction sought with a large enough effect in the repeat runs; inconclusive = weak or mixed curves; inactive = no such curve, though single readings can be large; an effect the other way counts as inactive or inconclusive.

Columns and labels:
[1] = Human pregnane X receptor (PXR) small molecule agonists, qHTS cell viability counter screen (AID 1346977); also: nearly all actives have a fitted effect of over 50% in size; also: potency is read from the fitted curve at half-maximal effect
In short: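 Tox21 qHTS format; PXR-Luc HepG2, 2,000/well, charcoal-stripped FBS 5%. Cpd exposure 24hr. Read: CellTiter-Fluor fluorescence, multiplexed with luciferase.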

[2] = Caspase-3/7 induction in HepG2 cells by small molecules, qHTS assay (AID 1346978); also: nearly all actives have a fitted effect of over 15% in size
In short: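 Wild-type HepG2 cells (2,000/well) were settled 5 h at 37 C, 5% CO2, then exposed to compounds in DMSO for 17 h. Caspase-3/7 activity was read by luminescence 30 min after adding Caspase-Glo 3/7 reagent at room temperature.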

[3] = Caspase-3/7 induction in CHO-K1 cells by small molecules, qHTS assay (AID 1346980); also: nearly all actives have a fitted effect of over 15% in size
In short: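 Wild-type cells were seeded at 1,500 per well and settled 5 hr at 37 C, 5% CO2, then exposed to DMSO-dissolved compounds for 17 hr. Caspase-Glo 3/7 reagent was added, and luminescence was read after 30min at room temperature.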

[4] = molecular target: Nuclear receptor subfamily 1 group I member 2 (Homo sapiens) (UniProt O75469); assay: Human pregnane X receptor (PXR) small molecule agonists, qHTS assay (AID 1346982); also: nearly all actives have a fitted effect of over 35% in size; also: potency is read from the fitted curve at half-maximal effect
In short: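 We seeded PXR-Luc HepG2 cells in assay medium containing 5% charcoal-stripped FBS, added compounds 5 hr later, incubated 24 hr, and read luminescence with ONE-Glo reagent.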

[5] = molecular target: Cytochrome P450 2D6 (Homo sapiens) (UniProt P10635); assay: Cytochrome P450 Family 2 Subfamily D Member 6 (CYP2D6) small molecule antagonists: luciferase reporter qHTS assay (AID 1671196); also: nearly all actives have a fitted effect of over 50% in size; also: potency is read from the fitted curve at half-maximal effect; as to activity change, negative = inhibition: series mostly up to about 120 µM
In short: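 Luminescence (RLU), read 20 min after detection reagent, indicated CYP2D6 conversion of proluciferin to luciferin during a 1 h NADPH-dependent reaction at room temperature.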

[6] = molecular target: Cytochrome P450 2C19 (Homo sapiens) (UniProt P33261); assay: Cytochrome P450 Family 2 Subfamily C Member 19 (CYP2C19) small molecule antagonists: luciferase reporter qHTS assay (AID 1671197); also: nearly all actives have a fitted effect of over 65% in size; also: potency is read from the fitted curve at half-maximal effect; as to activity change, negative = inhibition: series mostly up to about 120 µM
In short: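 First, compounds are pinned into enzyme-substrate mix and held 10 min at room temperature. Second, NADPH regeneration solution is added and plates incubate 1 h at 37C. Third, detection reagent is added and luminescence read after 20 min.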

[7] = molecular target: Cytochrome P450 2C9 (Homo sapiens) (UniProt P11712); assay: Cytochrome P450 Family 2 Subfamily C Member 9 (CYP2C9) small molecule antagonists: luciferase reporter qHTS assay (AID 1671198); also: nearly all actives have a fitted effect of over 50% in size; also: potency is read from the fitted curve at half-maximal effect; as to activity change, negative = inhibition: series mostly up to about 120 µM
In short: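 CYP2C9 activity was measured with a P450-Glo proluciferin substrate. Enzyme–substrate mix was held with compound for 10 min at room temperature, then NADPH regeneration solution was added for 1 h at 37C. Luciferin product was read as luminescence.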

[8] = molecular target: Voltage-gated inwardly rectifying potassium channel KCNH2 (Homo sapiens) (UniProt Q12809); assay: Human Ether-a-go-go-Related Gene (hERG) channel small molecule antagonists: fluorescence cell-based qHTS assay (AID 1671200); also: nearly all actives have a fitted effect of over 50% in size; also: potency is read from the fitted curve at half-maximal effect;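 as to activity change, negative = inhibition: hERG-expressing U2OS cells given a thallium stimulus after FluxOR II dye loading; series mostly up to about 77 µM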
In short: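 Kinetic two-minute fluorescence traces, sampled at 1 s, were collected following thallium stimulus of U2OS cells (1000 per well) that had been cultured overnight at 37 C and loaded with FluxOR II.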

[9] = molecular target: Cytochrome P450 3A4 (Homo sapiens) (UniProt P08684); assay: Cytochrome P450 Family 3 Subfamily A Member 4 (CYP3A4) small molecule antagonists: luciferase reporter qHTS assay (AID 1671201)
In short: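 Proluciferin-to-luciferin conversion by CYP3A4, NADPH-regenerated, 1 h RT; luminescence read as RLU. Ketoconazole as control.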

[10] = Caspase-3/7 induction in CHO-K1 cells by small molecules, qHTS cell viability counter screen (AID 1346979); also: nearly all actives have a fitted effect of over 35% in size; also: potency is read from the fitted curve at half-maximal effect
In short: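 CellTiter-Fluor viability check, qHTS format: wild-type CHO-K1, 16hr compound treatment, 1hr reagent incubation, fluorescence read.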

[11] = Caspase-3/7 induction in HepG2 cells by small molecules, qHTS cell viability counter screen (AID 1346981); also: nearly all actives have a fitted effect of over 30% in size; also: potency is read from the fitted curve at half-maximal effect; as to activity change, negative = cytotoxicity: series mostly up to about 92 µM
In short: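 Multiplexed with the caspase-3/7 assay: HepG2 cells, 16 hr compound treatment, CellTiter-Fluor viability detection by fluorescence.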

[12] = molecular target: Cytochrome P450 1A2 (Homo sapiens) (UniProt P05177); assay: Cytochrome P450 Family 1 Subfamily A Member 2 (CYP1A2) small molecule antagonists: luciferase reporter qHTS assay (AID 1671199); also: nearly all actives have a fitted effect of over 50% in size; also: potency is read from the fitted curve at half-maximal effect; as to activity change, negative = inhibition: series mostly up to about 120 µM
In short: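 CYP1A2 turnover of a luminogenic substrate was quantified after 1 h with NADPH regeneration at room temperature. Furafylline served as positive control.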

[13] = molecular target: Nuclear receptor subfamily 1 group I member 2 (Rattus norvegicus) (UniProt Q9R1A7); assay: Rat pregnane X receptor (rPXR) activation by small molecules, qHTS assay (AID 1346983); settings: rPXR luciferase reporter cells, One-Glo luminescence, 24 h; stronger effect = higher value; also: nearly all actives have a fitted effect of over 20% in size
In short: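 Cell-based rPXR luciferase reporter assay, 2,000 cells per well, rested 5hr at 37 C before compound addition in DMSO, then 24 hr at 37 C. One-Glo reagent was added and luminescence read after 30 min at room temperature.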

[14] = molecular target: Nuclear receptor subfamily 1 group I member 2 (Homo sapiens) (UniProt O75469); assay: CYP3A4 induction through human pregnane X receptor (PXR) by small molecules, qHTS assay (AID 1346984); also: nearly all actives have a fitted effect of over 40% in size; also: potency is read from the fitted curve at half-maximal effect
In short: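 qHTS, concentration-response format: HepG2 DPX-2 line, PXR/CYP3A4-luc. Exposure 24 h, 37C. Substrate Luciferin-IPA 3uM final, 3 h. Detection One-Glo, 30 min RT.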

[15] = molecular target: Nuclear receptor subfamily 1 group I member 2 (Homo sapiens) (UniProt O75469); assay: Human pregnane X receptor (PXR) activation by small molecules, qHTS assay (AID 1346985); also: nearly all actives have a fitted effect of over 40% in size
In short: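 DPX-2 cells (HepG2 co-transfected with a PXR response element and a CYP3A4-promoter luciferase construct) were seeded at 2,000 per well, rested 5 hr at 37C, then exposed to DMSO-dissolved compounds for 24 hr. Activation was read as luciferase luminescence.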
% is scaled to controls: 0 for no effect and ±100 for the full control effect.

Chain of Nuclear receptor subfamily 1 group I member 2 (Homo sapiens) (O75469 whole entry, looked up): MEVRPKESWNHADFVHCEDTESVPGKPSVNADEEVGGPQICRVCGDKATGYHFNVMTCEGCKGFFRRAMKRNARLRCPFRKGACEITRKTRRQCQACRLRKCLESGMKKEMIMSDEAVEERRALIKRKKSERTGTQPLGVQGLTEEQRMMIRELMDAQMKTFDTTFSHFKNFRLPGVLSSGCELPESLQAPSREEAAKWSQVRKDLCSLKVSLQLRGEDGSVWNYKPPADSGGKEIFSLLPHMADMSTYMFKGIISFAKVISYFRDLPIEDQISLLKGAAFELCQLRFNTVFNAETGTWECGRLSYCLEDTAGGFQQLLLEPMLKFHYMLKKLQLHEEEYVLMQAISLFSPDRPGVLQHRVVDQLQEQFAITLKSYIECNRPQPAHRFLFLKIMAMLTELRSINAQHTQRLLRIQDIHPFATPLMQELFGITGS
Chain of Cytochrome P450 3A4 (Homo sapiens) (P08684 whole entry, looked up): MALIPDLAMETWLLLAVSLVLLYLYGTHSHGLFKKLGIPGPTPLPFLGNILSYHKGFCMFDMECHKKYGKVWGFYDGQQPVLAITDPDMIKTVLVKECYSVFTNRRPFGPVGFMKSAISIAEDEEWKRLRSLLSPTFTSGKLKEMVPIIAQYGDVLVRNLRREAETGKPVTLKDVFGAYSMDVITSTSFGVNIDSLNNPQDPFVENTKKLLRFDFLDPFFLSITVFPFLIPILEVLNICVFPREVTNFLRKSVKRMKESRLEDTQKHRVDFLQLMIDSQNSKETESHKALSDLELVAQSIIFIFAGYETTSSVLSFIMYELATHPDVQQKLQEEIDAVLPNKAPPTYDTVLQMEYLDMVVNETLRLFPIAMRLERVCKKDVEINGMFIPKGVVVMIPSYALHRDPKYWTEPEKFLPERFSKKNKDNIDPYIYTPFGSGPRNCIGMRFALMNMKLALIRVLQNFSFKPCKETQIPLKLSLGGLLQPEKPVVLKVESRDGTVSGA
Chain of Cytochrome P450 2C9 (Homo sapiens) (P11712 whole entry, looked up): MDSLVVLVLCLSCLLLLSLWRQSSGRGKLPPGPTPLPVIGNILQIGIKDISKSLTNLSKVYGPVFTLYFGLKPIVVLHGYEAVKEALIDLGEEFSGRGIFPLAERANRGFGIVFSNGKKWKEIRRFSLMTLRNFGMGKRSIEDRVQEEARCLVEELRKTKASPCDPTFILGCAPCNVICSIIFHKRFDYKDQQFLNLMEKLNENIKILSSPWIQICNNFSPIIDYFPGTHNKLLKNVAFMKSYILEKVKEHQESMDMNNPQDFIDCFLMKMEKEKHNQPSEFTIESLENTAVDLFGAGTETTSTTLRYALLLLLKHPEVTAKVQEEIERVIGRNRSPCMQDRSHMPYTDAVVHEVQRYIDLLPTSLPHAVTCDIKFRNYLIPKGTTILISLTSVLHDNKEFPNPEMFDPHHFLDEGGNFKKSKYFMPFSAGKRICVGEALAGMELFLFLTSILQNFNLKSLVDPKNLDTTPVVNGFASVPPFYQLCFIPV
Chain of Voltage-gated inwardly rectifying potassium channel KCNH2 (Homo sapiens) (Q12809 whole entry, looked up): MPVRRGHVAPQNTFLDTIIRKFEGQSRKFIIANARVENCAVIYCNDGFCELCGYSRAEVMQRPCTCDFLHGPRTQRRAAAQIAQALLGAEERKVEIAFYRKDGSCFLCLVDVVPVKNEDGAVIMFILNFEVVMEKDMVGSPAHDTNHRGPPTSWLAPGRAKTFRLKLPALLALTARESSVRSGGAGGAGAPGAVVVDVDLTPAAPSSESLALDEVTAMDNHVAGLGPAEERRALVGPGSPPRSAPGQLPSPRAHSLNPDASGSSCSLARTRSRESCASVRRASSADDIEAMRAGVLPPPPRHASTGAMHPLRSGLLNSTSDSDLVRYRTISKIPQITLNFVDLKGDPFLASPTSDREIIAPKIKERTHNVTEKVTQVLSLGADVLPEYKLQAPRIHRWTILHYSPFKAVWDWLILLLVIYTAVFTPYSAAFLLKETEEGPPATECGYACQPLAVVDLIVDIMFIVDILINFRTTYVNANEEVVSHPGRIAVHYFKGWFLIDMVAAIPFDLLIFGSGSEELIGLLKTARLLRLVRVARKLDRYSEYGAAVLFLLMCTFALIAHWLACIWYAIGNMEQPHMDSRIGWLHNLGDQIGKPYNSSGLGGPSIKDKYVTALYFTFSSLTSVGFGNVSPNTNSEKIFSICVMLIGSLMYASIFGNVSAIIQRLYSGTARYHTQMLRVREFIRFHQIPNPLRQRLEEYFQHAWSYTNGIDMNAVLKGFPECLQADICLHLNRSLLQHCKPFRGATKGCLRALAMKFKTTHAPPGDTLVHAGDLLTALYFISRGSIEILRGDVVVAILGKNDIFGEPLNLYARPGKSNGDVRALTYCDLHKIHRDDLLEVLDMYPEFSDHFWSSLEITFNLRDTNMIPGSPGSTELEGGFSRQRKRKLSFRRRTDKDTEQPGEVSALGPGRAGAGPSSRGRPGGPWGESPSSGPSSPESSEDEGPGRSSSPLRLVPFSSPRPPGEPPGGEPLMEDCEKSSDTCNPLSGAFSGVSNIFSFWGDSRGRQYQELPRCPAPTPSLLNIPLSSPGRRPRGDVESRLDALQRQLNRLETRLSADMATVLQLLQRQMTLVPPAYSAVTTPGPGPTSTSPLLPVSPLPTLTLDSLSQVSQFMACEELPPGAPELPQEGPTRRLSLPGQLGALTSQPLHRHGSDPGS
Chain of Cytochrome P450 2D6 (Homo sapiens) (P10635 whole entry, looked up): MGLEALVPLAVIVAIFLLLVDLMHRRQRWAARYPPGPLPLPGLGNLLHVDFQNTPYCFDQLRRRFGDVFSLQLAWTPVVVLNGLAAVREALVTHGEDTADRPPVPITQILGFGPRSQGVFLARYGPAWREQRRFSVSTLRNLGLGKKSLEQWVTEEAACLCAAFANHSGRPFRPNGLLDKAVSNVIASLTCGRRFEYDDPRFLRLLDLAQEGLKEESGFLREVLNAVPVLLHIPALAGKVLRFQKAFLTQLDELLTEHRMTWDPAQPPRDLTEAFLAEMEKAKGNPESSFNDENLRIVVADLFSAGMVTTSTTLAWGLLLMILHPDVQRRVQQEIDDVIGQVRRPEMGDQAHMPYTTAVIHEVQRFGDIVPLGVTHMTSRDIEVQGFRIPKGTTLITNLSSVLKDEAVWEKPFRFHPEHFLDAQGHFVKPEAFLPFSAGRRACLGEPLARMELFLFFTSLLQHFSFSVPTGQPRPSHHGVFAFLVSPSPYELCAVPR
Chain of Cytochrome P450 1A2 (Homo sapiens) (P05177 whole entry, looked up): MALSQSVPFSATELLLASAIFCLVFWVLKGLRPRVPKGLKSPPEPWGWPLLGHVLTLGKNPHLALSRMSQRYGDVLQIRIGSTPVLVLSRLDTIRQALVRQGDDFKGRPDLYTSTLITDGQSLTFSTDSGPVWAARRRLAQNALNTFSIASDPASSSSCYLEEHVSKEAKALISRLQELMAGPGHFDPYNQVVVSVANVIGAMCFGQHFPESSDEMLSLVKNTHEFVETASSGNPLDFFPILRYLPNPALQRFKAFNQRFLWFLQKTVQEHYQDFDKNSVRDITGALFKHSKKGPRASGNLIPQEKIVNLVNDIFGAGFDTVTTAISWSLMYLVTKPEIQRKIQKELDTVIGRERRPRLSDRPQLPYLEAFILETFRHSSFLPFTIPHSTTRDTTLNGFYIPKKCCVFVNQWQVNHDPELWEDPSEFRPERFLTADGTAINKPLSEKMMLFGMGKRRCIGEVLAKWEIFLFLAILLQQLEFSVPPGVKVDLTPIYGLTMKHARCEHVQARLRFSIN
Chain of Nuclear receptor subfamily 1 group I member 2 (Rattus norvegicus) (Q9R1A7 whole entry, looked up): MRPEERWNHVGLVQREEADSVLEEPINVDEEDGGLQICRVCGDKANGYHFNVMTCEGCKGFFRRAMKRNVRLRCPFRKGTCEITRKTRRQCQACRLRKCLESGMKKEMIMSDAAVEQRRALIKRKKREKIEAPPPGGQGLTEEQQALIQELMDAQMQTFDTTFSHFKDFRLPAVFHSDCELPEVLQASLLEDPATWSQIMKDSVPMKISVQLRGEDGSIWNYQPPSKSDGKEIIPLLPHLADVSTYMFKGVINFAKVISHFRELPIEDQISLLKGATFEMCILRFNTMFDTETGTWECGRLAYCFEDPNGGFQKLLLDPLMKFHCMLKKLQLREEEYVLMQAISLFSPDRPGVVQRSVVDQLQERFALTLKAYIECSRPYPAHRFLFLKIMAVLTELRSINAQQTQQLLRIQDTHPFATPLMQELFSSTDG
Chain of Cytochrome P450 2C19 (Homo sapiens) (P33261 whole entry, looked up): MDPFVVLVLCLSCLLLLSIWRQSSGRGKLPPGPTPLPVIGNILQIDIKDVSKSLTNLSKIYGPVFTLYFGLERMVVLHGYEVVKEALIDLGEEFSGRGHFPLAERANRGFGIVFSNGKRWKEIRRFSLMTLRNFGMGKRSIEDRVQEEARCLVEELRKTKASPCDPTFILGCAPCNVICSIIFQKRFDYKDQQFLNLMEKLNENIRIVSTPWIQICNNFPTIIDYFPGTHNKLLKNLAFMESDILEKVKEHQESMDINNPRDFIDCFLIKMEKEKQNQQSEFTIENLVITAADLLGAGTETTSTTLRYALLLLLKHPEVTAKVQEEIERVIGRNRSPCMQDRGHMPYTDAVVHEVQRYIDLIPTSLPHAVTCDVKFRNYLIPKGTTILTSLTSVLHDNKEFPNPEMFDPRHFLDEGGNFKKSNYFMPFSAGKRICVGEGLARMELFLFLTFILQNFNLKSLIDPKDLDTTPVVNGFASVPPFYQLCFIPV

CCn1ccnc1CC1COc2ccccc2O1 (stereo not drawn)
active: Potency [4] 26.6 µM | Potency [5] 0.776 µM | Potency [6] 4.9 µM
inactive: Potency [1] | Potency [2] | outcome [3] | Potency [7] | Potency [8] | Potency [9]

O=C1OC(=O)C2CCCCC12 (stereo not drawn)
inactive: Potency [1] | Potency [10] | outcome [3] | Potency [11] | Potency [4] | Potency [5] | Potency [6] | Potency [7] | Potency [12] | Potency [8] | Potency [9]

N=C(N)c1ccc2cc(OC(=O)c3ccc(N=C(N)N)cc3)ccc2c1
inactive: Potency [1] | Potency [2] | outcome [3] | Potency [11] | Potency [4] | max activation [13] -2.79% | Potency [14] | Potency [15] | Potency [6] | Potency [7] | Potency [12] | Potency [8] | Potency [9]

COc1ccc(CCN(C)CCCC(C#N)(c2cc(OC)c(OC)c(OC)c2)C(C)C)cc1OC (stereo not drawn)
inactive: Potency [2] | outcome [3] | Potency [6] | Potency [12]
active: Potency [1] 26.6 µM | Potency [4] 4.73 µM | Potency [8] 7.56 µM

CC(C)(C)c1nnc(NS(=O)(=O)c2ccccc2)s1
active: Potency [4] 11.9 µM | Potency [7] 27.5 µM
inactive: Potency [1] | Potency [2] | outcome [3] | Potency [11] | Potency [6] | Potency [12] | Potency [8] | Potency [9]

COCCCOCCCOC
inactive: Potency [1] | Potency [2] | Potency [11] | Potency [4] | Potency [5] | Potency [6] | Potency [7] | Potency [12] | Potency [8] | Potency [9]

CC[N+](C)(C)c1cccc(O)c1
inactive: Potency [1] | Potency [2] | outcome [3] | Potency [11] | max activation [13] -3.46% | Potency [6] | Potency [7] | Potency [12] | Potency [8] | Potency [9]

C[C@](N)(Cc1ccc(O)cc1)C(=O)O
inactive: activity change, negative = cytotoxicity [1] -1.21% [at 8.39 µM] | caspase activation [2] -1.17% [at 8.39 µM] | caspase-3/7 activation [3] 0.841% [at 8.39 µM] | activity change, negative = cytotoxicity [11] -1.6% [at 8.39 µM] | activation [4] -9.59% [at 8.39 µM] | max activation [13] 0.627% | Potency [14] | Potency [15] | activity change, negative = inhibition [5] -0.539% [at 10.5 µM] | activity change, negative = inhibition [6] -21.1% [at 10.5 µM] | activity change, negative = inhibition [12] 0.454% [at 10.5 µM] | activity change, negative = inhibition [8] 1.07% [at 6.97 µM] | activity change, negative = inhibition [9] -20.3% [at 10.5 µM]

O=C[C@H](O)[C@@H](O)[C@H](O)[C@H](O)CO
inactive: Potency [1] | Potency [2] | outcome [3] | Potency [4] | Potency [5] | Potency [6] | Potency [7] | Potency [12] | Potency [8] | Potency [9]

O=C(O)COc1nn(Cc2ccccc2)c2ccccc12
inactive: Potency [1] | Potency [2] | outcome [3] | Potency [11] | Potency [4] | max activation [13] -0.954% | Potency [14] | Potency [15] | Potency [5] | Potency [6] | Potency [12] | Potency [8] | Potency [9]

CC(C)NC(=O)NC(C)C
inactive: Potency [1] | Potency [2] | outcome [3] | Potency [11] | Potency [4] | Potency [5] | Potency [6] | Potency [7] | Potency [12] | Potency [8] | Potency [9]

CC(=O)Nc1c(I)cc(I)c(C(=O)O)c1I
inactive: Potency [1] | Potency [2] | Potency [11] | Potency [4] | max activation [13] -2.53% | Potency [14] | Potency [15] | Potency [8] | Potency [9]
active: Potency [5] 27.5 µM | Potency [12] 24.5 µM

CC(=O)N(CC(O)CO)c1c(I)c(C(=O)NCCO)c(I)c(C(=O)NCC(O)CO)c1I (stereo not drawn)
inactive: Potency [1] | Potency [2] | Potency [4] | Potency [5] | Potency [6] | Potency [7] | Potency [12] | Potency [8] | Potency [9]

COC(C)(C)CCCC(C)CC=O (stereo not drawn)
inactive: Potency [1] | Potency [2] | outcome [3] | Potency [11] | Potency [4] | Potency [6] | Potency [12] | Potency [8] | Potency [9]

CN(C)CCCN1c2ccccc2CCc2ccc(Cl)cc21
active: Potency [1] 30.6 µM and 29.8 µM | Potency [10] 68.6 µM and 29.8 µM | Potency [11] 61.1 µM and 29.8 µM
inactive: outcome [3]

O=S(O)CO
inactive: Potency [1] | Potency [2] | outcome [3] | Potency [11] | Potency [4] | Potency [5] | Potency [6] | Potency [7] | Potency [12] | Potency [8] | Potency [9]

C[C@H]1C[C@@H](O)CC(C)(C)C1
inactive: Potency [1] | Potency [2] | Potency [11] | Potency [4] | Potency [5] | Potency [6] | Potency [7] | Potency [12] | Potency [8] | Potency [9]

CCCCCCCCCCCCCC=O
active: Potency [5] 2.78 µM
inactive: activity change, negative = cytotoxicity [1] -1.66% [at 8.39 µM] | activity change, negative = cytotoxicity [10] 0.0836% [at 8.39 µM] | caspase-3/7 activation [3] 1.18% [at 8.39 µM] | activity change, negative = cytotoxicity [11] -0.047% [at 8.39 µM] | activation [4] -0.115% [at 8.39 µM] | activity change, negative = inhibition [6] -12.1% [at 10.5 µM] | activity change, negative = inhibition [7] -9.33% [at 10.5 µM] | activity change, negative = inhibition [8] -8.57% [at 6.97 µM] | activity change, negative = inhibition [9] -19.9% [at 10.5 µM]

CCCCCCCCCCCCN(CCCCCCCCCCCC)CCCCCCCCCCCC
inactive: Potency [1] | outcome [3] | Potency [11] | Potency [4] | Potency [5] | Potency [6] | Potency [7] | Potency [8] | Potency [9]

OC(CCN1CCCCC1)(c1ccccc1)C1CC2C=CC1C2 (stereo not drawn)
active: Potency [4] 10.6 µM | Potency [14] 28.2 µM
inactive: Potency [2] | Potency [10] | outcome [3] | Potency [11] | max activation [13] -2.76% | Potency [7] | Potency [12]

C[C@H](NC(CCc1ccccc1)C(=O)O)C(=O)N1CCC[C@H]1C(=O)O (stereo partly drawn)
inactive: Potency [1] | outcome [3] | Potency [11] | Potency [4] | Potency [5] | Potency [6] | Potency [7] | Potency [12] | Potency [9]
